Reference: PubChem BioAssay AID1851 (National Center for Advancing Translational Sciences (NCATS), 2009)
Where “and” joins values, the source holds several entries; their conditions need not be identical. Identical values can stand only once. About 5,700 (36%) of roughly 16,000 compounds were called active. Not shown: some 24% with an inconclusive outcome. The list shows a part of the results. Unmarked numbers belong to inactive results. Calls follow the shape of the dose curve; as a rule, active = well fitted curve in the direction sought with a large enough effect; inconclusive = small, poorly fitted or top-dose-only effect, or effect the other way; inactive = no such curve, though single readings can be large or run the other way.

Molecular target: Cytochrome P450 1A2 (Homo sapiens) (UniProt P05177)
Assay: Cytochrome panel assay with activity outcomes
Conditions: recombinant CYP, pro-luciferin dealkylation, luminescence, p450-cyp1a2; series mostly up to 57.1 µM; activity, negative = inhibition: at the top concentration
% is scaled to controls: 0 for no effect and ±100 for the full control effect.

Cytochrome P450 1A2 (Homo sapiens), sequence (P05177 whole entry, looked up): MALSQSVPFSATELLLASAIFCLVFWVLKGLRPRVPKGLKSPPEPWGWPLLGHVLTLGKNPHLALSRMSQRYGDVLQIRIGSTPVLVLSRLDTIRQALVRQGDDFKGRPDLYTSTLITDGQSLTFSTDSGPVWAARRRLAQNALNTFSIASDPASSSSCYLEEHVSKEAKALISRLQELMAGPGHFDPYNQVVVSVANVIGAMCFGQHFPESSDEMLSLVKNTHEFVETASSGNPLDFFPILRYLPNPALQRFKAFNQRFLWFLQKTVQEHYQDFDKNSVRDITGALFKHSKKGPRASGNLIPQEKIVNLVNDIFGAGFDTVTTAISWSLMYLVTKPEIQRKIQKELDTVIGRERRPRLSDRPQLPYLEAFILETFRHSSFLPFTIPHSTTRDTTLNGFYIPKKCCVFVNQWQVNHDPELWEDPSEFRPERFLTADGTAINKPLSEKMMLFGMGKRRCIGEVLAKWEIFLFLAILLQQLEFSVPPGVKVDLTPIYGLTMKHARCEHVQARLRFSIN

Row | Structure (SMILES) | activity, negative = inhibition | AC50
1 | COc1ccc(Oc2ncc3nc(-c4cccs4)c(=O)n(-c4ccccc4)c3n2)cc1 |  | 3.16 µM (active)
2 | CCN1C(=O)[C@H]2[C@H]3[C@H](O)[C@H](O)C/C(=N/OC[C@@H](C)[C@H](OCc4ccccc4)C(C)C)[C@@H]3CC[C@@H]2C1=O | -11.8% [at 11.4 µM] | 
3 | CC[C@H]1CC[C@H]2[C@@H]3CC=C4C[C@H](OC(C)=O)[C@@H](N)C[C@@]4(C)[C@H]3CC[C@@]12C | -5.9% [at 11.4 µM] | 
4 | CCc1ccc2c(-c3cccc(Cl)c3)nc(=O)n(CC)c2n1 |  | 0.126 µM (active)
5 | CC(=O)NCCn1c(SCC(=O)NCc2ccco2)nc2ccccc2c1=O | -20.4% | 
6 | O=C(NCc1ccc2c(c1)OCO2)C1CC(c2cccc(Br)c2)=NO1 (configuration not stated) |  | 2 µM (active)
7 | CC(=O)N1CCN(S(=O)(=O)c2ccccc2)C1c1ccccc1 (configuration not stated) | 5.89% | 
8 | COc1cccc([C@H]2Oc3ccc(OC)cc3/C(=N\O[C@@H]3O[C@H](COC(C)=O)[C@H](OC(C)=O)[C@H](OC(C)=O)[C@H]3OC(C)=O)[C@@H]2O)c1 | 2.78% [at 11.4 µM] | 
9 | O=C(NNC(=O)c1cc2cc3ccccc3nc2s1)c1cccc(Cl)c1 | -25.7% | 
10 | CC(C)C(NC(=O)C1CCCCC1)C(=O)NC1CCN(Cc2ccccc2)CC1 (configuration not stated) | -3.86% | 
11 | CCN(CCCNC(=O)CC(C(=O)N1CCc2ccccc21)n1ccnc1)c1ccccc1 (configuration not stated) |  | 3.16 µM (active)
12 | O=C(CSc1nnc(CNc2ccccc2)o1)N1CCCc2ccccc21 |  | 12.6 µM (active)
13 | CCC(=O)c1ccc(OCC(O)CN2CCCCC2)cc1 (configuration not stated) | 9.96% | 
14 | Cc1ccc(OC[C@H](O)[C@H](C)NC(C)C)c2c1CCC2 |  | 1.58 µM (active) and 398 nM (active)
15 | Cc1ccc2cn[nH]c2c1NC(=S)NC(=O)c1ccccc1 |  | 10 µM (active)
16 | COC(=O)c1[nH]c2ccc(Br)cc2c1NC(=O)CN1CCN(C2CCCCC2)CC1 |  | 12.6 µM (active)
17 | CO[C@H]1COC(=O)[C@H](C)COC(=O)[C@@H](Cc2ccccc2)NC(=O)C/C=C\[C@H]1C | -3.2% [at 11.4 µM] | 
18 | COC(=O)[C@@]1(Cc2ccc(F)cc2)[C@H]2c3cc(C(=O)N(C)C)n(Cc4ccc(C(F)(F)F)nc4)c3C[C@H]2CN1C(=O)c1ccccc1 | -10.8% | 
19 | C[N+](C)(CCCCCC[N+](C)(C)CCCN1C(=O)c2cccc3cccc(c23)C1=O)CCCN1C(=O)c2cccc3cccc(c23)C1=O | 10.6% | 
20 | Cc1cc(C(F)F)n2nc(C(=O)Nc3cccnc3Cl)nc2n1 | -20% | 
21 | Cc1oc(C(C)(C)C)cc1C(=O)Nc1cccc(/C=C/C(=O)O)c1 | -11.6% | 
22 | Cc1cc(=O)oc(C)c1C(=O)NCc1cccnc1 |  | 4.47 µM (active)

Row | Structure (SMILES) | activity, negative = inhibition | AC50
23 | COc1ccc(/C=N/NC(=O)CCCOc2ccc(Cl)cc2Cl)cc1[N+](=O)[O-] |  | 1.26 µM (active)
24 | O=C(NCCc1ccc(Cl)cc1)c1ncn[nH]1 |  | 20 µM (active)
25 | CC(=O)N(C[C@@H](O)CO)c1c(I)c(C(=O)NC[C@@H](O)CO)c(I)c(C(=O)NC[C@@H](O)CO)c1I | -4.01% [at 25.6 µM] | 
26 | O=C(NCC1CCCO1)C(c1cccnc1)N(C(=O)Cc1cccs1)c1ccccc1 (configuration not stated) |  | 12.6 µM (active)
27 | COc1ccccc1CC(=O)Nc1cc2oc3ccccc3c2cc1OC |  | 1 µM (active)
28 | O=C1C(Cc2ccccc2)C(c2ccccc2)N1c1ccccc1 (configuration not stated) |  | 5.01 µM (active)
29 | COc1cccc2c1OC[C@@H](CO)[C@H]2N(C)C(=O)Nc1ccc(Cl)cc1Cl | 2.57% | 
30 | COc1cccc(C(C(=O)Nc2ccc(F)cc2)N(C(=O)Cn2nnc3ccccc32)C2CC2)c1 (configuration not stated) | -8.22% | 
31 | O=[N+]([O-])c1cccc(-c2nc(-c3ccccc3)c(-c3cccs3)[nH]2)c1 |  | 2.51 µM (active)
32 | c1cncc(-c2cncnc2-n2ccnc2)c1 |  | 20 µM (active)
33 | CCN(CC)S(=O)(=O)c1ccc2c(c1)nc(SCC(=O)N1CCOCC1)n2-c1ccccc1OC | 13% | 
34 | CC(=O)N1CCC2(CC1)CCN(C(=O)Nc1cccc(F)c1)CC2 | -4.16% | 
35 | c1ccn(-c2ccc(N3CCOCC3)cc2)c1 |  | 0.251 µM (active)
36 | C/C(CCN1CCCCc2nc(C)c(C)cc21)=N\OC[C@@H](C)[C@H](OCc1ccccc1)C(C)C | -4.06% [at 11.4 µM] | 
37 | NS(=O)(=O)c1cc(C(=O)O)cc(N2CCCC2)c1Oc1ccccc1 | -3.4% [at 25.6 µM] | 
38 | O=C1[C@@H]2[C@H]3[C@H](O)[C@H](O)C/C(=N/OC[C@@H](O)COCc4ccco4)[C@@H]3CC[C@H]2C(=O)N1c1ccc(F)cc1F | -10.4% [at 11.4 µM] | 
39 | C=CCn1c(=O)c2c(nc(-c3ccc(S(=O)(=O)O)cc3)n2C)n(C)c1=O | -15% | 
40 | CCN1C(=O)[C@@H]2[C@H]3C(=CC[C@@H]2C1=O)C1(OCCCO1)[C@H]1O[C@@H]1[C@H]3O | -2.44% [at 11.4 µM] | 
41 | N[C@@H](Cc1ccccc1)C(=O)O | -14% [at 11.4 µM] | 
42 | COc1ccc(Nc2ncnc3sc(-c4ccccc4)cc23)cc1 |  | 0.891 µM (active)
43 | O=C(N/N=C/c1cccc(C(F)(F)F)c1)C1CCN(c2ncc(C(F)(F)F)cc2Cl)CC1 | -12.3% | 
44 | COc1cccc(Cn2c(=O)cnc3cnc(N(C)C)nc32)c1 |  | 6.31 µM (active)

Row | Structure (SMILES) | activity, negative = inhibition | AC50
45 | Cc1ccc(NC2c3ncccc3C(=O)N2Cc2ccc(F)cc2)cc1 (configuration not stated) |  | 11.2 µM (active)
46 | CC(C)=CCC/C(C)=C/CO/N=C1/C[C@@H](O)[C@@H](O)[C@@H]2[C@@H]3C(=O)N(Cc4ccccc4)C(=O)[C@H]3CC[C@H]12 | 3.92% [at 11.4 µM] | 
47 | O=C(Nc1cccc(C(F)(F)F)c1)c1n[nH]c(Cn2cncn2)n1 |  | 0.126 µM (active)
48 | COC(=O)C(Cc1ccc(OC(=O)c2ccc(C(F)(F)F)cc2)cc1)N1Cc2ccccc2C1=O (configuration not stated) | -9.91% | 
49 | COc1ccc(-n2c(=O)c(C)nc3cnc(Nc4cccc(OC)c4)nc32)cc1 |  | 15.8 µM (active)
50 | C#CC[N+](CC)(CC)CC#Cc1cccc(Cl)c1 | -7.67% | 
51 | C[C@H]1[C@@H](O)[C@@H](C)\C=C/C=C\C=C/C=C\C=C/C=C\C=C/[C@@H](O[C@H]2O[C@@H](C)[C@@H](O)[C@@H](N)[C@@H]2O)C[C@@H]2O[C@](O)(C[C@@H](O)C[C@@H](O)[C@@H](O)CC[C@@H](O)C[C@@H](O)CC(=O)O[C@H]1C)C[C@@H](O)[C@H]2C(=O)O (stereo in doubt) | -0.696% [at 25.6 µM] | 
52 | CC(C)c1ccc2c(c1)C(c1ccc(N3CCOCC3)cc1)=NNC(c1cccs1)=N2 |  | 3.16 µM (active)
53 | O=S(=O)(NCc1cc(-c2ccc(Cl)cc2)no1)c1ccc(Cl)cc1 |  | 8.91 µM (active)
54 | Cc1cc(C)c(Cn2cnc(-c3ccc([N+](=O)[O-])cc3)c2)c(C)c1 |  | 15.8 µM (active)
55 | Cc1cc(C)c(C#N)c(SCc2cc3c(cc2Cl)OCO3)n1 |  | 2.24 µM (active)
56 | COc1ccc(C2=Nc3cccc4cccc(c34)N2)cc1 |  | 0.631 µM (active)
57 | CC(C)n1nnnc1SCC(=O)NCCc1ccccc1 |  | 12.6 µM (active)
58 | Clc1ccc(-c2nnc(-c3ccc(Br)cc3)c(N3CCSCC3)n2)cc1 |  | 1.12 µM (active)
59 | CS(=O)(=O)Nc1cccc(-c2cncnc2NCc2cccnc2)c1 |  | 15.8 µM (active)
60 | CO[C@@H]1COC(=O)C/C=C\[C@H](C)COC(=O)[C@H](C)NC(=O)C/C=C\[C@H]1C | -3.56% [at 11.4 µM] | 
61 | O=C(c1csnn1)N1CCC[C@@]2(CCN(Cc3nccs3)C2)C1 | -3.58% | 
62 | C=CC[C@@H]1C=C[C@H](O/N=C\[C@@H](C)[C@H](OCc2ccccc2)C(C)C)[C@H](CO)O1 | 9.01% [at 11.4 µM] | 
63 | C/C(=N\NC(=S)Nc1cccc(C)c1)c1ccccc1 |  | 0.891 µM (active)
64 | C=C(NC(=O)C(=C)NC(=O)c1csc(C2=N[C@@H]3c4csc(n4)[C@@H]4NC(=O)c5csc(n5)[C@@H]([C@](C)(O)[C@H](C)O)NC(=O)[C@@H]5CSC(=N5)/C(=C/C)NC(=O)[C@@H]([C@H](C)O)NC(=O)c5csc(n5)[C@]3(CC2)NC(=O)[C@@H](C)NC(=O)C(=C)NC(=O)[C@@H](C)NC(=O)[C@@H]([C@@H](C)CC)N[C@H]2C=Cc3c([C@H](C)O)cc(nc3[C@@H]2O)C(=O)O[C@H]4C)n1)C(N)=O | -6.72% [at 25.6 µM] | 
65 | Cc1ccc(C)c(NC(=O)Cn2c([N+](=O)[O-])cnc2C)c1 | -3.91% | 
66 | COC(=O)c1ccccc1NC(=O)C1CCN(C(=O)c2ccc(OC)cc2)CC1 | -10.6% | 

Row | Structure (SMILES) | activity, negative = inhibition | AC50
67 | CN(Cc1ccco1)c1cc(-c2ccoc2)ncn1 | -19.3% | 
68 | CC1=C(CC(=O)O)c2cc(F)ccc2/C1=C\c1ccc(S(C)(=O)=O)cc1 |  | 12.6 µM (active)
69 | Cc1ccc(NS(=O)(=O)c2cc(C(=O)NCc3ccccn3)ccc2Cl)cc1 |  | 5.01 µM (active)
70 | CCOC(=O)C(C)Sc1ncc(OC)c(Sc2ccc(Cl)cc2)n1 (configuration not stated) |  | 12.6 µM (active)
71 | C=CCNC(=O)c1ccc2nc(-c3ccccc3)c(-c3ccccc3)nc2c1 |  | 15.8 µM (active)
72 | Cc1ccc(C(=O)C(OC(=O)CN2C(=O)c3ccccc3C2=O)c2ccccc2)cc1 (configuration not stated) | 23% | 
73 | Nc1ccc(N2CCN(C(=O)c3ccco3)CC2)cc1 | 16.2% | 
74 | COc1ccccc1CC(=O)O/N=C(\N)Cc1cccc2ccccc12 |  | 11.2 µM (active)
75 | Cc1ccc(CNC(=O)C2CC(c3ccccc3[N+](=O)[O-])=NO2)o1 (configuration not stated) |  | 6.31 µM (active)
76 | Cc1cc(N)c2cc(NC(=O)Nc3ccc4nc(C)cc(N)c4c3)ccc2n1 | -1.54% [at 11.4 µM] | 
77 | COCCn1c(=O)c(-c2cn(C)c3ccccc23)nc2cncnc21 |  | 0.398 µM (active)
78 | O=C(O)C[C@H](Cc1ccc2c(c1)OCO2)C(=O)O | -20% [at 11.4 µM] | 
79 | CC(=O)[C@@]1(O)CC[C@H]2[C@H]3C[C@@H](C)C4=CC(=O)C=C[C@]4(C)[C@@]3(F)[C@@H](O)C[C@]21C | -14.8% [at 25.6 µM] | 
80 | C[C@@H](C[C@H](N)C(=O)O)C(=O)O | -18.7% [at 11.4 µM] | 
81 | C#CCSc1nc(Cc2ccc(Cl)cc2)nc2ccccc12 |  | 1.26 µM (active)
82 | Cc1ccccc1Cn1cnc2c(cnn2C(C)(C)C)c1=O | -22.5% | 
83 | Cc1ncc([N+](=O)[O-])n1CC(C)O (configuration not stated) | 3.46% | 
84 | CC(C)N(CCNC(=O)C1CCN(S(=O)(=O)N2CCOCC2)CC1)Cc1ccccc1 | -8.41% | 
85 | O=C(c1csnn1)N1CCC2(CC1)CCN(c1ccncc1)CC2 | -4.22% | 
86 | Cc1cc2c(ncn2Cc2ccccc2)c([N+](=O)[O-])c1C |  | 5.62 µM (active)
87 | CCCC(=O)N1CCN(c2ccc(NC(=O)c3sc4ccccc4c3Cl)cc2)CC1 | 9.92% | 
